Sampled rows, rich in hits. Any-hit rate of the full collection: about 7.1%.
PINK1 modulator – A Quantitative High throughput Screen to Identify Chemical Modulators of PINK1 Expression; PINK1 immunofluorescence, high-content cytometry, 24 h; Potency, µM (highest dose often 76.6 µM), without a hit: at the top dose activation (PINK1 increase), actives largely listed as activators; actives 0.2% (n = 410,000); active = well fitted activation curve with a large enough effect; inconclusive = small, poorly fitted or top-dose-only effect; cell line not stated here; also: potency is read from the fitted curve at half-maximal effect; % of control where 0% means no effect; nearly all actives have a fitted effect of over 65% in size
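Readout is PINK1 immunofluorescence, quantified alongside mitochondrial, cell and nuclear markers by laser-scanning microplate cytometry. Cells from a stable line were exposed to compound titrations (5 concentrations) for 24 hours, with CCCP controls.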
ATXN2 expr inh – Primary qHTS for Inhibitors of ATXN expression. Potency, µM (highest dose often 57 µM), for the others: top-dose activity change, negative = inhibition, actives largely listed as inhibitors. HEK-293 ATXN2-luciferase reporter, luminescence, 24 h. actives 0.72% (n = 360,000); also: potency is read from the fitted curve at half-maximal effect; % is scaled to controls: 0 for no effect and ±100 for the full control effect; nearly all actives have a fitted effect of over 55% in size
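ATXN2-luciferase reporter cells (luciferase flanked by upstream and downstream ATXN2 gene portions) were treated 24 h at 37 °C with compounds at up to 57 uM. SteadyGlo luminescence gave expression; GF-AFC fluorescence gave viability.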
IL-1B inflam inh – qHTS for Inhibitors of Inflammasome Signaling: IL-1-beta AlphaLISA Primary Screen; THP-1 LPS/ATP IL-1B secretion, AlphaLISA, 16 h; hits give low values; activity change, % at 57.5 µM; actives 4.7% (n = 360,000); AID 743279, 2014; in the data active = activity change below about -50%; inconclusive = mostly about -30% to -49%; also: % is scaled to controls: 0 for no effect and ±100 for the full control effect
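THP-1 cells pretreated 1 hr with compounds (up to 57.5 uM final), then stimulated with LPS (250 ng/mL final) plus ATP (1.25 mM final); secreted IL-1B measured by AlphaLISA after 16 hr, decreased signal indicating inhibition.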
S2 tox – Viability Counterscreen for Primary qHTS for Inhibitors of ATXN expression. S2 cells (HEK-293 line with an ATXN2-luciferase reporter) viability, CellTiter-Fluor protease fluorescence, 24 h. Potency, µM (doses to about 56.7 µM), actives largely listed as cytotoxic. actives 0.49% (n = 400,000); also: potency is read from the fitted curve at half-maximal effect; nearly all actives have a fitted effect of over 40% in size
SW480 rereplic – A quantitative high throughput screen for small molecules that induce DNA re-replication in SW480 colon adenocarcinoma cells; SW480 DNA re-replication, Hoechst DNA content imaging, 48 h; Potency, µM (series often up to 46.1 µM), without a hit: at the highest dose re-replication activation, most hits filed as activators; actives 1.8% (n = 340,000); also: potency is read from the fitted curve at half-maximal effect; % of control where 0% means no effect; nearly all actives have a fitted effect of over 55% in size
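Readout is total intensity of Hoechst-stained nuclei, excited at 405 nm and collected at 500-530 nm. Compound treatment lasted 48 hr at 37 C in 5% CO2 before staining.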
MCF10A rerep – A quantitative high throughput screen for small molecules that induce DNA re-replication in MCF 10a normal breast cells; AID 624296, 2012; MCF 10A DNA re-replication, Hoechst nuclear intensity, 48 h; Potency, µM (series often up to 46.1 µM), without a hit: at the top dose activity, positive = re-replication, usual class: activators; actives 2.9% (n = 350,000); also: potency is read from the fitted curve at half-maximal effect; % of control where 0% means no effect; nearly all actives have a fitted effect of over 50% in size
Starred values were filed as active, the others as inactive; i = inactive; ? = inconclusive; . = no result given; [ ] = another dose, or the depositor's remark. Unless noted, calls follow the shape of the dose curve; as a rule, active = well fitted curve in the direction sought with a large enough effect; inconclusive = small, poorly fitted or top-dose-only effect, or another doubt; inactive = no such curve, though single readings can be large; an effect the other way counts as inactive or inconclusive.

SMILES	PINK1 modulator	ATXN2 expr inh	IL-1B inflam inh	S2 tox	SW480 rereplic	MCF10A rerep
CCCCc1c(C)c(C#N)c2nc3ccccc3n2c1NCCN(C)C	-3%	-6%	12	i	?	23µM*
Cc1ccn2c(Nc3ccccc3)c(-c3ccccn3)nc2c1	?	?	98	i	?	16µM*
CCCN1C(=O)C(O)(C2CC(=O)CC(C)(C)O2)c2ccccc21 (centres undefined)	3%	-9%	28	i	16µM*	?
CCSc1nnnn1-c1ccccc1	0%	5%	1	i	0%[9.22 µM]	-3%
O=C(Nc1ccc(S(=O)(=O)N(Cc2ccccc2)c2ccccc2)cc1)c1ccc([N+](=O)[O-])cc1	2%	1%	.	i	.	.
Cc1ccc(NC(=O)CCl)c(C)c1	6%	?	-99*	?	?	?
COc1cc(OC)c2c(-c3ccccc3)cc(=O)oc2c1C(CCN1CCCCC1)c1ccc2c(c1)OCO2 (centres undefined)	4%	-17%	-4	?	-2%	1%
CCc1cccc(NC(=O)Cn2c(=O)c3cccn3c3ccccc32)c1	8%	.	20	i	3%	18µM*
COc1cccc(NS(=O)(=O)c2ccc3[nH]cc(C(=O)N(C)C4CCCCC4)c(=O)c3c2)c1	-1%	.	.	.	.	.
C=CC[C@@H](Cc1ccc(F)cc1)C(=O)OC[C@@H]1CCCN1C(=O)[C@@H](CC=C)CC(=O)N(CCO)Cc1ccccc1	3%	-31%	?	?	-10%	21%
Cc1ccc(-c2onc(C)c2C)cc1S(=O)(=O)NCc1cccs1	2%	.	.	.	.	.
CCN(Cc1ccccc1)S(=O)(=O)c1ccccc1Br	3%	-9%	18	i	-16%	?
C/C(=N\Nc1nc2ccccc2[nH]1)c1ccc2c(c1)OCCO2	3%	14%	-54*	i	11%	12%
COc1cccc(-c2csc(N3CCN(C(=S)Nc4cccc(Cl)c4)CC3)n2)c1	-2%[38.3 µM]	?	-81*	?	-4%	20%
Cc1ccc(C(=O)OCC(=O)NNC(=O)c2cccs2)c(O)c1	2%	-1%	21	i	18µM*	-17%
Cc1nn(CC(=O)Nc2ccc3c(c2)OCO3)c(C)c1Cl	-1%	.	-15	i	0%	0%
Cc1ccc(C)c(CSc2nc3c([nH]c4ccccc43)c(=O)n2C)c1	1%	.	.	.	.	.
Cc1ccc2cccc(OCCCOc3ccccc3F)c2n1	3%	6%	-56*	i	?	13µM*
OC(CCN1CCC2CCC(C2)C1)c1ccc(Br)cc1 (centres undefined)	0%	-14%	-7	i	15µM*	17%
C[n+]1cccc(O)c1SCc1ccccc1	-1%	?	5	14µM*	10%	3%
O=C(c1ccc(Cn2c(=S)[nH]c3ccccc3c2=O)cc1)N1CCN(c2ccccn2)CC1	1%	16µM*	?	i	?	?
NC(=O)c1cccc(-c2cnc(N)c(C(=O)c3cccnc3)n2)c1	2%	-39%	-95*	?	1%	?
Cc1ccc(S(=O)(=O)NCC2(c3ccccc3)CCN(C)CC2)cc1	-1%	-24%	-66*	i	?	3%
CCn1ncc([C@@H]2C[C@H]3CN(Cc4cccc(Cl)c4)C(=O)[C@]34CCCN24)c1C	3%	1%	?	i	-84%	24%
Cc1ccccc1-c1cccc([C@@H]2C[C@H]3[C@H](CON3C)CN2Cc2ccccc2)c1	29%	0%	0	i	10%[9.22 µM]	18µM*
SMILES	PINK1 modulator	ATXN2 expr inh	IL-1B inflam inh	S2 tox	SW480 rereplic	MCF10A rerep
Cc1c(Cl)cccc1NC(=O)CN1C(=O)c2ccccc2Sc2ncccc21	2%	-6%	.	i	.	.
Cc1ccc(N(Cc2cc(=O)[nH]c3ccccc23)C(=O)CCl)c(C)c1	-1%	?	-105*	?	23µM*	?
COC(=O)c1c(C)nc2ccccc2c1C(=O)O	-2%	10%	-3	i	-1%	-7%
O=C(Cn1cnc2ccccc21)Nc1ccc(SC(F)F)cc1	1%	-18%	-61*	i	1%	11%
CS(=O)(=O)c1ccc(C(=O)OCC(=O)N2CCc3ccccc32)cc1[N+](=O)[O-]	1%	.	.	.	.	.
CC1(C)CC(=O)c2cc(-c3nc(-c4ccc(Br)cc4)cs3)c(=O)n(-c3ccccc3)c2C1	2%	3%	.	i	.	.
Cc1cccc(N2CCN(c3ccc4cc(S(=O)(=O)N5CCC(C)CC5)ccc4n3)CC2C)c1 (centres undefined)	0%	4%	.	i	.	.
CCN(CC)c1ccc(-c2nc3cnccn3c2NC2CCCC2)cc1	-3%	6%	?	.	21µM*	16µM*
O=C(O)c1ccc(/C=N/Nc2ccc(C(F)(F)F)cn2)cc1	5%	65%	20	i	5.8µM*	12µM*
Cc1ccc2nc(Nc3ccccc3)c(/C=N/O)c(=O)n2c1	-3%	-17%	?	i	?	?
Cc1ccc(-c2cc(-c3ccc(F)cc3)nc(N)c2C#N)o1	3%	-8%	-14	i	12µM*	3.7µM*
CC(=O)Nc1ccc(S(=O)(=O)N2CCC(c3nc4c(nnn4Cc4ccccc4Cl)c(=O)[nH]3)CC2)cc1	8%	23%	-51*	i	-4%	11%
O=C(Nc1ccc(F)cc1)Nc1ccc2snnc2c1	32µM*	?	.	i	.	.
COc1cc(-c2cc(C)c3c(OC)ccc(OC)c3n2)cc2c1OCCN(Cc1cn(C)nc1C)C2	-1%	.	.	i	.	.
O=C(NCCc1csc(-c2cccnc2)n1)c1cccc(Cl)c1	0%	?	-5	?	9%	-3%
COc1cc(/C=C/c2nc3ccccc3nc2/C=C/c2cc(OC)c(OC)c(OC)c2)cc(OC)c1OC	2%	.	.	.	.	.
COc1ccc(CCN(C)c2ncnc3sccc23)cc1OC	2%	-10%	-53*	?	?	0.82µM*
Cc1cccn2c(=O)c3cc(C(=O)NCC4CCCO4)c(=N)n(C4CCCC4)c3nc12 (centres undefined)	0%	-10%	0	.	18µM*	?
CCc1ccc(/C=C2\SC(N3CCCC3)=NC2=O)cc1	8%	-22%	-60*	i	1%	1%
Cc1cccc(NC(=O)/C(C#N)=C/c2ccccc2O)n1	1%	30%	-18	i	-2%	2%
